# In PubChem BioAssay (NCATS):
# Results filed as inconclusive are left out. A call without a number means that no potency is given here. Active and inactive are the calls of the source. The call rests on the fitted dose curve; in most records, active means well fitted curve in the direction sought with a large enough effect; inconclusive means small, poorly fitted or top-dose-only effect, or another doubt; inactive means no such curve, though single readings can be large; an effect the other way counts as inactive or inconclusive. Where a SMILES comes first, the peptide text is derived from it. The star is where a group is joined. βNA = c1ccc2cc(N*)ccc2c1; Cbz = O=C(OCc1ccccc1)*
# Columns and labels:
# [1] = biological target: Glutathione peroxidase 1 (Homo sapiens) (UniProt P07203); assay: Primary qHTS Assay for Inhibitors of Recombinant Selenoprotein Glutathione Peroxidase 1 (GPX1) (AID 1845191); further: nearly all actives have a fitted effect of over 65% in size
# Glutathione peroxidase 1 (Homo sapiens), sequence (P07203 whole entry, looked up): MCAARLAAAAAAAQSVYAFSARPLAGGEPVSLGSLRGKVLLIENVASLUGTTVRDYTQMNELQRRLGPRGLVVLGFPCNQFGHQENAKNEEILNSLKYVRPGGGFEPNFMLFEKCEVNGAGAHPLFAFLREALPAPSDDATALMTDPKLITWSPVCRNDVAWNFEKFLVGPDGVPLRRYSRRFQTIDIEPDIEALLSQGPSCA
# How it was run: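 GR-coupled assay: compounds preincubated 30 min at room temperature with GPX1, then reaction started with CHP; final 10 nM GPX1, 1 mM GSH, 0.5 mM CHP, 0.5 mM NADPH, 100 nM GR, 0.01% BSA, pH 7.5 Tris buffer. NADPH fluorescence (340/450 nm) read at 0 and 15 min.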
# [2] = biological target: Phospholipid hydroperoxide glutathione peroxidase GPX4 (Homo sapiens) (UniProt P36969); assay: Primary qHTS Assay for Inhibitors of Recombinant Selenoprotein Glutathione Peroxidase 4 (GPX4) (AID 1845192); further: nearly all actives have a fitted effect of over 65% in size
# Phospholipid hydroperoxide glutathione peroxidase GPX4 (Homo sapiens), sequence (P36969 whole entry, looked up): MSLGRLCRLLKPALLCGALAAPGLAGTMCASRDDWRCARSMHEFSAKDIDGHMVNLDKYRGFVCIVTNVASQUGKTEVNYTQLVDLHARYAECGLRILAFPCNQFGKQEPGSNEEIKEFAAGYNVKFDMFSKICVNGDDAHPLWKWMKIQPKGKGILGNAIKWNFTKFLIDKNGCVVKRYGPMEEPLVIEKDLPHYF
# How it was run: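 GR-coupled assay: recombinant GPX4 preincubated 30 min with compound at room temperature; final 200 nM GPX4, 1 mM GSH, 0.5 mM cumene hydroperoxide, 0.5 mM NADPH, 100 nM GR, 0.01% BSA, pH 7.5 Tris. NADPH fluorescence (340/450 nm) read at 0 and 15 min.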
# [3] = biological target: Luciferin 4-monooxygenase (Photinus pyralis) (UniProt P08659); assay: Primary firefly luciferase (FLuc) qHTS assay for identification of artifact compounds. (AID 1845220); further: nearly all actives have a fitted effect of over 60% in size
# How it was run: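 Titrated compounds were incubated 15 min at RT, protected from light, with luciferin and ATP at 10 uM; reaction started with 10 nM FLuc, luminescence imaged at 5 min, and concentration-response fitted by Hill equation.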
# [4] = Primary fluorescence-based thiol-reactive (MSTI) qHTS assay for identification of artifact compounds. (AID 1845221); further: nearly all actives have a fitted effect of over 65% in size; further: potency means the concentration at half of the fitted maximal effect;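 on activity change, negative = thiol reactive: series mostly up to about 54 µM; thiol-reactive compounds lower the probe fluorescence signal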
# How it was run: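 Curve-fitted percent inhibition (4-parameter Hill) derived from fluorescence, Ex 525/Em 598 nm, scaled with Acetyl-MSTI and MSTI; 1 h incubation at room temperature.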
# [5] = tested on: Nanoluciferase (engineered Oplophorus gracilirostris luciferase); assay: Primary Nanoluciferase (NLuc) qHTS assay for identification of artifact compounds. (AID 1845222);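 further: NLuc secreted into diluted conditioned medium of S16 cells; series mostly up to about 54 µM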
# How it was run: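 qHTS format, against NLuc in S16 cell-conditioned medium. Nano-Glo substrate 1:100 was added after 15 min at room temperature. Luminescence was taken after a further 5 min.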
SMILES,Potency [1],Potency [2],Potency [3],Potency [4],Potency [5],outcome [3],"activity change, negative = thiol reactive [4]","activity, negative = inhibition [5]"
C/C(=C\CC/C(C)=C/CC[C@]1(C)CCc2cc(O)cc(C)c2O1)CC/C=C(\C)C(=O)O,inactive,inactive,inactive,4.62 µM (active),inactive,–,–,–
CC(C)CC(NC(=O)OCc1ccccc1)C(=O)NC(CC(C)C)C(=O)NC(CCC(=O)O)C(=O)Nc1ccc2ccccc2c1 (stereo not drawn) (Cbz-Leu-Leu-Glu-βNA; configuration not given here),inactive,inactive,inactive,inactive,inactive,–,–,–
COc1cc(C2Oc3c(OC)cc(/C=C/C(=O)OC4CC(O)(C(=O)O)CC(O)C4O)cc3C2CO)ccc1O (stereo not given),inactive,inactive,inactive,inactive,inactive,–,–,–
CC1(C)CC[C@]2(C(=O)O[C@@H]3O[C@H](CO)[C@@H](O)[C@H](O)[C@H]3O)CC[C@]3(C)C(=CCC4[C@@]5(C)CC[C@H](O[C@@H]6O[C@H](C(=O)O)[C@@H](O[C@@H]7O[C@H](CO)[C@@H](O)[C@H](O)[C@H]7O)[C@H](O)[C@H]6O[C@@H]6O[C@H](CO)[C@@H](O)[C@H](O)[C@H]6O)C(C)(C)C5CC[C@]43C)C2C1 (stereo not given in full),inactive,inactive,–,–,–,inactive [at 11.6 µM],240% [at 11.5 µM] (inactive),0% [at 11.6 µM] (inactive)
CC(=O)O[C@H]1[C@H](O[C@H]2CC[C@]34C[C@]35CC[C@]3(C)[C@@H]([C@@]6(C)CC[C@@H](C(C)(C)O)O6)[C@@H](O)C[C@@]3(C)[C@@H]5C[C@H](O[C@@H]3O[C@H](CO)[C@@H](O)[C@H](O)[C@H]3O)[C@H]4C2(C)C)OC[C@@H](OC(C)=O)[C@@H]1O,inactive,inactive,inactive,inactive,inactive,–,–,–
COC(=O)[C@]1(C)CCC[C@@]2(C)[C@@H]3CC[C@@H]4C[C@@]3(CC[C@@H]21)C[C@H]4C(=O)O,inactive,inactive,inactive,inactive,inactive,–,–,–
CC1C(O)C(O)C2C(C(=O)OCCc3ccc(O)cc3)=COC(O[C@@H]3O[C@H](CO)[C@@H](O)[C@H](O)[C@H]3O)C12 (stereo not given in full),inactive,inactive,inactive,1.84 µM (active),inactive,–,–,–
C=C1C(O)CC2C(C(=O)O)=COC(O[C@@H]3O[C@H](COC(=O)c4ccc(O)cc4)[C@@H](O)[C@H](O)[C@H]3O)C12 (stereo not given in full),inactive,inactive,inactive,5.19 µM (active),inactive,–,–,–
C=C(CC/C=C(\C)C(=O)O)C1(O)CC=C(C)CC1 (stereo not given),inactive,inactive,inactive,inactive,inactive,–,–,–
CN1CCc2cc(Cl)c(O)cc2[C@@H](c2cccc3c2OCC3)C1,inactive,inactive,inactive,inactive,inactive,–,–,–
Cc1ncc([N+](=O)[O-])n1C[C@H](O)CN1CCOCC1,inactive,inactive,inactive,inactive,inactive,–,–,–
C/C=C(/C)C(=O)OC1C(OC(C)=O)C23C(O)OC4(CCC5C6(C)CCC(OC7OC(C(=O)O)C(O)C(OC8OC(CO)C(O)C(O)C8OC8OC(C)C(O)C(O)C8OC8OCC(O)C(O)C8O)C7OC7OC(CO)C(O)C(O)C7O)C(C)(C)C6CCC5(C)C4(C)CC2OC(C)=O)C3CC1(C)C (stereo not given),inactive,inactive,–,–,–,inactive [at 11.6 µM],196% [at 11.5 µM] (inactive),0.798% [at 11.6 µM] (inactive)
CC/C=C/C=C/C1(C)OC(CC(CO)OC)=CC1=O (stereo not given),inactive,inactive,inactive,inactive,inactive,–,–,–
CC1=C2CC(C)(C)CC2C(O)C2=C(C1)C(=O)OC2O (stereo not given),inactive,inactive,inactive,inactive,inactive,–,–,–
Cc1nnc(-c2ccc3occ(-c4ccc(S(C)=O)cc4)c3c2)o1 (stereo not given),inactive,inactive,inactive,inactive,inactive,–,–,–
CC1CCC2(C(=O)OC3OC(CO)C(O)C(O)C3O)CCC3(C)C(=CCC4C5(C)CCC(O)C(C)(CO)C5CCC43C)C2C1(C)O (stereo not given),inactive,inactive,inactive,inactive,inactive,–,–,–
O=C(O)C(Cc1ccccc1)NC(=O)C1CCCN1 (stereo not drawn) (H-Pro-Phe-OH; configuration not given here),inactive,inactive,inactive,inactive,inactive,–,–,–
CC1(C)CC[C@]2(C(=O)O[C@@H]3O[C@H](CO)[C@@H](O)[C@H](O)[C@H]3O)CC[C@]3(C)C(=CCC4[C@@]5(C)C[C@@H](O)[C@H](O)[C@@](C)(CO)C5[C@H](O)C[C@]43C)C2C1 (stereo not given in full),inactive,inactive,inactive,inactive,inactive,–,–,–
